Assay outcomes deposited in PubChem BioAssay by National Center for Advancing Translational Sciences (NCATS).
TDP1 inh: TDP1 (human) enzyme inhibition; Q9NUW8; recombinant TDP1, AlphaScreen DNA substrate cleavage; Potency, µM (top dose mostly 130 µM), inactives show top-dose activity change, negative = inhibition, hits mostly inhibitors; actives 0.28% (n = 350,000); AID 485290; further: potency means the concentration at half of the fitted maximal effect; on the % scale 0 is the no-effect control and ±100 the full control effect; nearly all actives have a fitted effect of over 40% in size
Target sequence (Q9NUW8 whole entry, looked up): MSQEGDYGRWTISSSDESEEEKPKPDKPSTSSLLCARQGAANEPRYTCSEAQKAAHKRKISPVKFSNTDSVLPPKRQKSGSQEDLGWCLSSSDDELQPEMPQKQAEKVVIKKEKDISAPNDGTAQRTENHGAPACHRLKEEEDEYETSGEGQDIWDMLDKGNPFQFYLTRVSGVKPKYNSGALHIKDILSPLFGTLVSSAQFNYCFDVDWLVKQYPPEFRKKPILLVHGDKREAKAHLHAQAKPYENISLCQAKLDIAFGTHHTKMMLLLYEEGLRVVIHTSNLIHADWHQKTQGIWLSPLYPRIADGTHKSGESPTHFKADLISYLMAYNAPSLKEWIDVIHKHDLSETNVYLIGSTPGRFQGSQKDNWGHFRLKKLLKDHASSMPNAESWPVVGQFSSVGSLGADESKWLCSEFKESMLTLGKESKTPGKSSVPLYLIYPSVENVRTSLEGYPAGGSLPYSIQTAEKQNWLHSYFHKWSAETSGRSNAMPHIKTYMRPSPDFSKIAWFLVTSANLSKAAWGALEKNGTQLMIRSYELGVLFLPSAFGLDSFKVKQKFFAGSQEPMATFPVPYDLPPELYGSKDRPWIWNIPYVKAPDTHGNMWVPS
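Signal: AlphaScreen proximity between streptavidin donor and anti-FITC acceptor beads on intact substrate. Reaction: Tdp1 1 nM, substrate 15 nM final, 5 min RT after 15 min compound preincubation.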
IL-1B inflam inh: inhibitors of inflammasome signaling (IL-1 beta secretion). AID 743279. activity change, % at 57.5 µM. THP-1 LPS/ATP IL-1B secretion, AlphaLISA, 16 h; active compounds read low. actives 4.7% (n = 360,000); in the data active means activity change below about -50%; inconclusive means mostly about -30% to -49%; further: on the % scale 0 is the no-effect control and ±100 the full control effect
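THP-1 cells pretreated 1 hr with compounds (up to 57.5 uM final), then stimulated with LPS (250 ng/mL final) plus ATP (1.25 mM final); secreted IL-1B measured by AlphaLISA after 16 hr, decreased signal indicating inhibition.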
TDP1 cell CPT: growth inhibition of DT40 Tdp1-/-;hTDP1 cells with camptothecin (screen for TDP1 inhibitors). chicken DT40 Tdp1-/-;hTDP1 cells + 20 nM CPT, ATP luminescence, 48 h. Potency, µM (titrated, usually from 46.2 µM), inactives show at the top dose activity change, negative = growth inhibition, actives largely listed as inhibitors. AID 686979. actives 12% (n = 420,000); further: potency means the concentration at half of the fitted maximal effect; on the % scale 0 is the no-effect control and ±100 the full control effect; nearly all actives have a fitted effect of over 55% in size
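Chicken DT40 Tdp1-/- cells stably complemented with human TDP1 were seeded at 400 cells/well in medium containing 20 nM camptothecin, exposed to pin-transferred compounds, and grown at 37 °C for at least 48 hr. Viability was read as ATP luminescence.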
TGFb SMAD3 inh: TGF-b pathway inhibition; HepG2 CAGA-GFP TGF-b/SMAD3 reporter, GFP fluorescence, 18 h; TGF-beta stimulated, 500 pg/mL final; Potency, µM (highest dose often 46.1 µM), for the others: at the top dose activity, negative = inhibition, actives largely listed as inhibitors; actives 1.2% (n = 410,000); AID 588855; further: potency means the concentration at half of the fitted maximal effect; on the % scale 0 is the no-effect control and ±100 the full control effect; nearly all actives have a fitted effect of over 65% in size
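TGF-beta reporter screen: HEPG2 CAGA-GFP, 1% FBS, 500 pg/mL TGF-beta final, 18 h; per-cell GFP summed per well; curves fitted and categorized by class.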
HepG2 viability: kills HepG2 cells in TGF-b inhibitor counter-screen. HepG2 CAGA-GFP viability, ATP luminescence, 18 h. Potency, µM (top dose mostly 46.1 µM), for the others: at the highest dose activity change, negative = cytotoxicity, most hits filed as cytotoxic. actives 0.76% (n = 410,000); further: potency means the concentration at half of the fitted maximal effect
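HepG2 CAGA-GFP cells (1000/well, DMEM with 1% FBS) received compound, then TGF-beta at 500 pg/mL final, and were incubated 18 hours at 37 degrees C. Viability was read by CellTiter-Glo luminescence. Media-only wells were set as complete cell-killing and DMSO as no toxicity.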
DT40 TDP1 no CPT: qHTS for Inhibitors of human tyrosyl-DNA phosphodiesterase 1 (TDP1): qHTS in cells in absence of CPT; DT40 Tdp1-/- hTDP1 cells, no CPT, ATP luminescence, 48 h; Potency, µM (series often up to 46.2 µM), without a hit: top-dose activity change, negative = growth inhibition, hits mostly inhibitors; AID 686978, 2013; actives 15% (n = 420,000); further: potency means the concentration at half of the fitted maximal effect; on the % scale 0 is the no-effect control and ±100 the full control effect; nearly all actives have a fitted effect of over 55% in size
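Chicken DT40 Tdp1-/- cells complemented with human TDP1, screened without camptothecin (DMSO vehicle only), 400 cells/well. Compounds pin-transferred, cells incubated at 37 °C for at least 48 hr. Growth read as ATP-dependent luminescence (CellTiter-Glo, 30 min at RT).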
The depositor's hits bear a star. An excerpt weighted towards active compounds, which were near 18% of everything screened. Unless noted, the call rests on the fitted dose curve; in most records, active means well fitted curve in the direction sought with a large enough effect; inconclusive means small, poorly fitted or top-dose-only effect, or another doubt; inactive means no such curve, though single readings can be large; an effect the other way counts as inactive or inconclusive.

Results for COc1ccccc1C(CNC(=O)CSc1ccc2ccccc2c1)N(C)C (stereo not drawn) ?
TDP1 inh: 3%; IL-1B inflam inh: inactive; TDP1 cell CPT: inconclusive; TGFb SMAD3 inh: 28%; HepG2 viability: -15%; DT40 TDP1 no CPT: inconclusive

How did COC(=O)[C@@]1(Cc2ccccc2)[C@H]2c3cc(C(=O)N(C)C)n(CCN4CNCC4=O)c3C[C@H]2CN1C(=O)c1ccccc1 do in these assays?
TDP1 inh: 9%

Results for Cc1ccc([C@H]2N[C@]3(CCCN(Cc4ccc(F)cc4)C3=O)[C@H]3C(=O)N(Cc4ccccc4)C(=O)[C@@H]23)cc1 ?
IL-1B inflam inh: -24; TDP1 cell CPT: inconclusive; TGFb SMAD3 inh: 17%; HepG2 viability: -1%; DT40 TDP1 no CPT: inconclusive

What do the screens show for `O=C(COC(=O)CCN1C(=O)C2CC=CCC2C1=O)NCCc1ccc(F)cc1` (stereo not drawn)?
TDP1 inh: 1%; IL-1B inflam inh: -26; TDP1 cell CPT: -1%; TGFb SMAD3 inh: 0%; HepG2 viability: -19%; DT40 TDP1 no CPT: -3%

How did CC(=O)Nc1cc(-c2ccc(CO)cc2)cn2c(-c3cccc(C(F)(F)F)c3)cnc12 do in these assays?
IL-1B inflam inh: -27; TDP1 cell CPT: 18µM*; TGFb SMAD3 inh: -23%; HepG2 viability: -19%; DT40 TDP1 no CPT: 23µM*

What do the screens show for `O=C(O)c1ccc(/C=N/NC(=O)c2cc3c(ccc4ccccc43)o2)cc1`?
TDP1 inh: 40µM*; IL-1B inflam inh: inconclusive; TDP1 cell CPT: inconclusive; TGFb SMAD3 inh: 2%; HepG2 viability: 2%; DT40 TDP1 no CPT: -18%

What do the screens show for `S=C(Nc1ccc(Nc2ccccc2)cc1)NN1CCOCC1`?
TDP1 inh: 8%; IL-1B inflam inh: 8; TDP1 cell CPT: 22%; TGFb SMAD3 inh: 10%; HepG2 viability: 17%; DT40 TDP1 no CPT: -23%

What do the screens show for `COCCN(C(=O)COC(=O)CCC1CCCCC1)c1c(N)n(Cc2ccccc2)c(=O)[nH]c1=O`?
IL-1B inflam inh: 6; TDP1 cell CPT: -13%; TGFb SMAD3 inh: -5%; HepG2 viability: 12%; DT40 TDP1 no CPT: inconclusive

Results for O=C(NCc1cccs1)C1CCCN(S(=O)(=O)c2ccc(Br)s2)C1 (stereo not drawn) ?
TDP1 inh: 2%; IL-1B inflam inh: 5; TDP1 cell CPT: -11%; TGFb SMAD3 inh: 3%; HepG2 viability: -19%; DT40 TDP1 no CPT: inconclusive

How did COc1cc2c(cc1OC)CN(C(=O)c1ccc(Cl)c(S(=O)(=O)N3CCCC3)c1)CC2 do in these assays?
TDP1 inh: 1%; IL-1B inflam inh: inconclusive; TDP1 cell CPT: 23µM*; TGFb SMAD3 inh: -24%; HepG2 viability: -24%; DT40 TDP1 no CPT: inconclusive

What do the screens show for `Cc1oc(-c2ccccc2F)nc1CS(=O)CC(=O)NC1CCCCC1` (stereo not drawn)?
IL-1B inflam inh: 1; TDP1 cell CPT: -10%; TGFb SMAD3 inh: 9%; HepG2 viability: -1%; DT40 TDP1 no CPT: -10%

What do the screens show for `CCOc1cccc2sc(NC(=O)c3ccc(S(=O)(=O)N4CCCc5ccccc54)cc3)nc12`?
TDP1 inh: -5%; TDP1 cell CPT: -17%; TGFb SMAD3 inh: inconclusive; HepG2 viability: -17%; DT40 TDP1 no CPT: -29%

What do the screens show for `Cc1sc2ncnc(N3CCC(C(=O)Nc4cc(Cl)ccc4Cl)CC3)c2c1C`?
IL-1B inflam inh: -1; TDP1 cell CPT: inconclusive; TGFb SMAD3 inh: 5%; HepG2 viability: 6%; DT40 TDP1 no CPT: inconclusive

Results for COc1cc(COc2cc(N)c(Cl)cc2C(=O)CCC2CCN(CCNS(C)(=O)=O)CC2)cc(OC)c1 ?
TDP1 inh: 11%; TDP1 cell CPT: 27µM*; DT40 TDP1 no CPT: 16µM*

What do the screens show for `O=C(Nc1nnc(-c2ccccn2)o1)c1cccc(Cl)c1`?
TDP1 inh: 7%; IL-1B inflam inh: 0; TDP1 cell CPT: inconclusive; TGFb SMAD3 inh: 6%; HepG2 viability: -41%; DT40 TDP1 no CPT: inconclusive

Results for CC(C)NC(=O)C1(C)CCCN1C/C=C/c1ccccc1 (stereo not drawn) ?
IL-1B inflam inh: 37; TDP1 cell CPT: 21µM*; TGFb SMAD3 inh: -1%; HepG2 viability: 10%; DT40 TDP1 no CPT: 23µM*

Results for CN(C(=O)CSc1nc2ccc(NC(=O)c3ccccc3F)cc2s1)c1ccccc1 ?
TDP1 inh: 2%; TDP1 cell CPT: 15µM*; TGFb SMAD3 inh: inconclusive; HepG2 viability: -29%; DT40 TDP1 no CPT: 9.2µM*

How did CCCn1c(C)cc(C(=O)CN2C(=O)NC3(CCCCCC3)C2=O)c1C do in these assays?
IL-1B inflam inh: 31; TDP1 cell CPT: 10µM*; TGFb SMAD3 inh: 3%; HepG2 viability: -29%; DT40 TDP1 no CPT: 6.5µM*

What do the screens show for `Cc1ccccc1NC(=S)N1CCCN(Cc2ccc(F)cc2)C1`?
TDP1 inh: 5%; IL-1B inflam inh: inconclusive; TDP1 cell CPT: -2%; TGFb SMAD3 inh: -13%; HepG2 viability: 1%; DT40 TDP1 no CPT: -9%

How did N#CCC(=O)N/N=C/c1cn(Cc2ccc(Cl)c(Cl)c2)c2ccccc12 do in these assays?
TDP1 inh: -1%; IL-1B inflam inh: 32; TDP1 cell CPT: -28%; TGFb SMAD3 inh: inconclusive; HepG2 viability: -145%; DT40 TDP1 no CPT: inconclusive

How did O=C(CCC1CCCN(Cc2cccc(Cl)c2)C1)NCc1ccccc1F (stereo not drawn) do in these assays?
IL-1B inflam inh: 0; TDP1 cell CPT: 21µM*; TGFb SMAD3 inh: 1%; HepG2 viability: 4%; DT40 TDP1 no CPT: inconclusive

How did CSc1ccc(NC(=O)C2(C)CCN2C(=O)c2cc(C)n(C)n2)cc1 (stereo not drawn) do in these assays?
IL-1B inflam inh: -4; TDP1 cell CPT: inconclusive; TGFb SMAD3 inh: 17%; HepG2 viability: 7%; DT40 TDP1 no CPT: 21µM*

What do the screens show for `CCOC(=O)C(C)(C)N(Cc1ccc(C)cc1)S(=O)(=O)c1ccc(Cl)c([N+](=O)[O-])c1`?
TDP1 inh: 6%; IL-1B inflam inh: -104*; TDP1 cell CPT: 15µM*; TGFb SMAD3 inh: inconclusive; HepG2 viability: -69%; DT40 TDP1 no CPT: 13µM*

How did CCOC(=O)c1c(CS(=O)(=O)c2ccccc2)n(C)c2cc(Br)c(O)c(CN(C)C)c12 do in these assays?
TDP1 inh: -2%; IL-1B inflam inh: -15; TDP1 cell CPT: 15µM*; TGFb SMAD3 inh: -2%; HepG2 viability: -15%; DT40 TDP1 no CPT: 13µM*

Results for CCOc1ccccc1NC(=O)CN(c1ccc(OC)c(OC)c1)S(=O)(=O)c1ccc(C)cc1 ?
IL-1B inflam inh: -7; TDP1 cell CPT: inconclusive; TGFb SMAD3 inh: -24%; HepG2 viability: -95%; DT40 TDP1 no CPT: inconclusive

What do the screens show for `Cc1ccc(-c2noc(CCC(=O)NCCCN3CCN(c4cccc(Cl)c4)CC3)n2)cc1`?
TDP1 inh: 4%; IL-1B inflam inh: -67*; TDP1 cell CPT: 12µM*; TGFb SMAD3 inh: -5%; HepG2 viability: -23%; DT40 TDP1 no CPT: 8.2µM*
